Source: PubChem BioAssay (EPA / NIEHS)
Activity calls are given as the source filed them. The calls were made as follows: active = hit-call score of the fitted dose curve at least 0.9, where 1 is the maximum; inactive = score below 0.9.

Test: ATG_TGFb_CIS: Attagene CIS-FACTORIAL HepG2 Assay for human Transforming Growth Factor (TGF) (AID 2282967)
Details: HepG2 Attagene CIS TGFb reporter, mRNA transcription; actives raise or lower the signal
Method: ATG_CIS is a cell-based, multiplexed-readout assay that uses HepG2, a human liver cell line, with measurements taken at 24 hours after chemical dosing in a 24-well plate.ATG_TGFb_CIS is one of 52 assay component(s) measured or calculated from the ATG_CIS assay. It is designed to make measurements of mRNA induction, a form of inducible reporter, as detected with fluorescence intensity signals by Reverse transcription polymerase chain reaction (RT-PCR) and Capillary electrophoresis technology.Data from the assay component ATG_TGFb_CIS was analyzed into 1 assay endpoint. This assay endpoint, ATG_TGFb_CIS, was analyzed with bidirectional fitting relative to DMSO as the negative control and baseline of activity. Using a type of inducible reporter, measures of mRNA for gain or loss-of-signal activity can be used to understand the reporter gene at the transcription factor-level as they relate to the gene TGFB1. Furthermore, this assay endpoint can be referred to as a primary readout, because this assay has produced multiple assay endpoints where this one serves a reporter gene function. To generalize the intended target to other relatable targets, this assay endpoint is annotated to the growth factor intended target family, where the subfamily is transforming growth factor beta.
Human liver HepG2 cells are transiently transfected with multiple reporter transcription units (MRTUs) in 6-well plates using FuGene 6 reagent (Roche; 3 ml FuGene/1 mg DNA). The MRTU constructs are regulated by a cis-regulating element (promoter). […] A major difference between the CIS and TRANS system is that in CIS activities of endogenous TFs are measured, whereas the TRANS assay evaluates changes in activities of exogenous, chimeric NR-Gal4 proteins. […] At the end of 24 hour incubation, total RNA was isolated using TriZol reagent (Invitrogen). The isolated RNA is then reverse-transcribed using oligo(dT) primer and Mo-MLV reverse transcriptase (Invitrogen) with DNAse I (Ambion) treatment for 30 min. The one-tenth of the produced cDNA was amplified by PCR using Taq DNA polymerase (Invitrogen) and two reporter sequence-specific primers. The PCR products were fluorescently labeled by primer extension with 6-arboxyfluorescein (6-FAM) 5'-labeled reporter sequence-specific primer (2 min at 95 C, 20 s at 68 C and 10 min at 72 C) and these products were digested with 5U of HpaI (New England Biolabs) for 2h at 37 C. The fragments were purified using Qiaquick PCR columns (Qiagen), analyzed on an ABI 3130xL genetic analyzer (Applied Biosystems) with peak positions identified by using a set of X-rhodamine (ROX)-labeled MapMarker1000 molecular weight standards (BioVentures). The raw capillary electrophoresis data was processed using Attagraph software (Attagene).

outcome, inactive:
C=C[C@](C)(O)CC[C@@H]1[C@@]2(C)CCCC(C)(C)[C@@H]2CC[C@@]1(C)O
CCc1ccc2c(c1)C(=O)c1ccccc1C2=O
C=CCOc1c(Br)cc(Br)cc1Br
CC1=CC[C@H]2C[C@@H]1C2(C)C
CC(=O)OCc1ccco1
CCCCCCCC(C)=O
Nc1ccc(N=Nc2ccccc2)c(N)n1
O=C1CCCCCCCCCCCCCCCO1
CC[C@H]1OC(=O)[C@H](C)[C@@H](O[C@H]2C[C@@](C)(OC)[C@@H](O)[C@H](C)O2)[C@H](C)[C@@H](O[C@@H]2O[C@H](C)C[C@H](N(C)C)[C@H]2O)[C@](C)(O)C[C@@H](C)C(=NOCOCCOC)[C@H](C)[C@@H](O)[C@]1(C)O
CCC(C)C=O (stereo not given)
CCOC(=O)c1ccc(N(C)C)cc1
CN1C(=O)N(C)C(O)C1O (stereo not given)
CCCCCCCCCCC=CC#N
CCCCCCCCCCc1ccccc1
c1ccc(CCCc2ccncc2)cc1
CC1OC1C1CCC2(C)OC2C1 (stereo not given)
CC(=O)Nc1ccc2c(c1)Cc1cc(NC(C)=O)ccc1-2
c1ccc(-c2ccccn2)nc1
CC1(C)S[C@@H]2[C@H](NC(=O)COc3ccccc3)C(=O)N2[C@H]1C(=O)O
Cc1cc(C)c(C)c(C)c1
CCCNC(=O)NS(=O)(=O)c1ccc(Cl)cc1
CC=CC(F)(F)C(F)(F)C(F)(F)F
O=[N+]([O-])C1(Br)COCOC1
CO[Si](CCC1CCC2OC2C1)(OC)OC (stereo not given)
Nc1cccc(C(F)(F)F)c1
CCC(CC)C(=O)O
O=P(O)(O)Oc1ccccc1
C=CCOCC(O)CCl (stereo not given)
CC(CC=O)c1ccccc1 (stereo not given)
CCCOCCOCCOCCO
CCCCC(CC)COC(=O)c1ccccc1 (stereo not given)
Cc1cc(C)c(C(=O)O)c(C)c1
O=C(c1ccc(O)cc1)c1ccc(O)cc1O
N#[N+]c1ccc2c(S(=O)(=O)[O-])cccc2c1O
CCOC(F)(F)C(F)(F)C(F)(F)C(F)(F)F
CC(CC=O)CCCC(C)(C)O (stereo not given)
NC(=O)N=NC(N)=O
CCCCCCCCCCCCCCCCCC#N
COC(=O)c1sccc1S(N)(=O)=O
CCCOC(=O)CCCCC(=O)OCCC
